Screens deposited in PubChem BioAssay by National Center for Advancing Translational Sciences (NCATS).
Most compounds without a hit are left out; they make up all but 0.72% or so of the library.
Six1-Eya2 blk = Six1/Eya2 interaction inhibition | AlphaScreen GST-Six1/His-Eya2 binding, biochemical; stronger effect = lower value | activity change, % (test concentration not listed) | actives 0.56% (n = 360,000) | AID 651725; in the data active = activity change below about -65%; inconclusive = mostly about -30% to -63%
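GST-Six1 + His-Eya2 (5X stock: 250/500 nM); Tris pH 8.0, 300 mM NaCl, 0.05% BSA, 0.02% Tween 20; GSH donor/Ni acceptor beads; 1 h 37 °C dark; AlphaScreen readout.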
Eya2 phos inh = blocks the phosphatase activity of human Eya2; recombinant Eya2, OMFP fluorescence dephosphorylation (OMFP is methylfluorescein phosphate); actives 0.006% (n = 330,000); O00167; Potency, µM (series often up to 76.9 µM), inactives show top-dose activity, negative = inhibition, most hits filed as inhibitors; AID 488837; also: potency is read from the fitted curve at half-maximal effect
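Eya2 (0.2 uM) preincubated 10 min at ambient with compound, then OMFP substrate added at 50 uM; 10 min reaction in 50 mM HEPES pH 7.5, 50 mM NaCl, 5 uM MgCl2, 0.05% BSA, 1 mM DTT. Fluorescence read at Ex 485/Em 525 nm.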
CtBP-E1A inh = blocks the CtBP interaction with E1A | AlphaScreen GST-E1A/His-CtBP binding, 1536-well; stronger effect = lower value | actives 0.49% (n = 340,000) | activity change, % (no concentration beside the values); in the data active = activity change below about -65%; inconclusive = mostly about -30% to -63%
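In 5 uL wells, 23 nL compound meets equimolar GST-E1A and His-CtBP (5X stock 125 nM each) for 2 h, 37 °C. Beads (5X, 50 ug/mL) then 1 h, 37 °C, dark.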
PI4K2A block = inhibitors of human PI4K2A. Q9BTU6. purified PI4K2A, ADP-Glo luminescence, 1 h; stronger effect = lower value. activity change, negative = inhibition, % at 76.9 µM. actives 0.13% (n = 420,000). AID 1346378; in the data active = activity change below about -50%; inconclusive = mostly about -30% to -49%;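 also: -100% = wells without enzyme as full effect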
Target sequence (Q9BTU6 whole entry, looked up): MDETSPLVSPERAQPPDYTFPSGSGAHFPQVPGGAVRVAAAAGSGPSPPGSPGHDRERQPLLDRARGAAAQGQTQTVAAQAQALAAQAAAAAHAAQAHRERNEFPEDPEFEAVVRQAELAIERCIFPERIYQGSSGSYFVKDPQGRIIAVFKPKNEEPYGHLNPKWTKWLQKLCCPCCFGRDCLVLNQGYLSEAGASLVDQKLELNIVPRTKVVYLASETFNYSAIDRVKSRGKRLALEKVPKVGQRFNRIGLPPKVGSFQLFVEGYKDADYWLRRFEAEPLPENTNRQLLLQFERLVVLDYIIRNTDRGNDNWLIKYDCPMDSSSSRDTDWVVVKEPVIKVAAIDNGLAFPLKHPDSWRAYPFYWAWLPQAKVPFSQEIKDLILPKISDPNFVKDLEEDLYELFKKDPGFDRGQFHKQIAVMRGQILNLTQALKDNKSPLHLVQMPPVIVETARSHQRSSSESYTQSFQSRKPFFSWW
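Compounds are screened against recombinant PI4K2A using PI as substrate and ATP, the latter dispensed at 300 microM. Reactions run one hour at ambient temperature before ADP-Glo detection; full inhibition defined by wells lacking enzyme.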
RGS4 inh = blocks human RGS4-accelerated GTP hydrolysis. Potency, µM (top dose mostly 114 µM), for the others: at the highest dose activity change, negative = inhibition, most hits filed as inhibitors. Transcreener GDP fluorescence polarization, RGS4-accelerated GTP hydrolysis. actives 0.039% (n = 390,000). AID 504845; also: potency is read from the fitted curve at half-maximal effect; nearly all actives have a fitted effect of over 75% in size
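MLSMR compounds (23 nl, pin-transferred) preincubated 10 min at room temperature with a 500nM (2x) first reagent, then RGS4 at 900nM (2x) plus Transcreener GDP mix added; fluorescence polarization (620/688 nm) read before and after 90 min at 30 °C.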
USP2a inh = inhibitors of human ubiquitin-specific protease USP2a. USP2 core, Ub-CHOP2 coupled fluorogenic reporter, 485/531. Potency, µM (highest dose often 38.3 µM), inactives show top-dose activity change, negative = inhibition, actives largely listed as inhibitors. actives 0.01% (n = 330,000). AID 463254;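 also: potency is read from the fitted curve at half-maximal effect; plate controls were DMSO wells for no effect and full inhibition by NEM control for full effect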
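Cell-free coupled assay: 10nM USP2 core preincubated 30min RT with compound in Tris-HCl pH 8.0/CaCl2/CHAPS buffer, then 25nM Ub-CHOP2 and 25nM reporter substrate; fluorescence (Ex 485/Em 531) read after 60min RT, normalized to NEM inhibition, concentration-response curves fitted.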
* hit, by the source's call; u = inconclusive; x = not tested or not shown; ! = a repeat was not active; [ ] = remark or other dose. Unless noted, calls follow the shape of the dose curve; as a rule, active = well fitted curve in the direction sought with a large enough effect; inconclusive = small, poorly fitted or top-dose-only effect, or another doubt; inactive = no such curve, though single readings can be large; an effect the other way counts as inactive or inconclusive. Unless noted, % is scaled to controls: 0 for no effect and ±100 for the full control effect.

SMILES | Six1-Eya2 blk | Eya2 phos inh | CtBP-E1A inh | PI4K2A block | RGS4 inh | USP2a inh
O=C(N/N=C/c1ccccc1[N+](=O)[O-])c1ccc2c(c1)OCCO2 | 3 | 7% | 0 | 0 | 2% | -1%
O=C(O)COc1ccccc1/C=N/NC(=O)c1cc(-c2ccc(F)cc2)nc2ccccc12 | -72* | -11% | u | 2 | 24% | -9%
O=S(=O)(O)c1cccc2c(N=Nc3ccc(O)c4ncccc34)cccc12 | 32 | -9% | -92* | -23 | -6% | -9%
NC1=NC2(CCCCC2)N=C(Nc2ccc(F)cc2F)N1 | 0 | -3% | -3 | 2 | -41% | 7%
COc1cc(C(=O)Nc2cccc(-c3nnc(-c4ccco4)o3)c2)ccc1OC(C)=O | -86* | -14% | u | 0 | -3% | -1%
CCCOC(=O)Nc1nc2ccccc2o1 | -6 | 10% | -9 | -5 | 23% | 1%
NC(CO)C(=O)NNCc1ccc(O)c(O)c1O (stereo unspecified) | -5 | 1% | u | -2 | 9.5µM* | 8%
O=C(N/N=C\c1ccc(Sc2ccccn2)o1)c1cccc(Br)c1 | u | 3.2µM* | -15 | 2 | -10% | -2%
COc1ccc(OC)c(S(=O)(=O)n2nnc3ccccc32)c1 | u | 3% | 2 | 4 | 1% | 1%
Cc1c(CCC(=O)O)c(=O)oc2c(C)c3occ(-c4ccc(Cl)cc4)c3cc12 | -86* | -5% | -81* | 3 | -24% | 3%
Cc1ccc(S(=O)(=O)CCc2nnc(NC(=O)c3ccccn3)s2)cc1 | -90* | 16% | -92* | -20 | -12% | 0%
CCCC(=O)NC(c1ccc(N(C)C)cc1)c1ccc2cccnc2c1O (stereo unspecified) | -69* | 10% | -92* | 7 | -26%[56.9 µM] | 0%
Cc1ccc2nc(CSc3nnc(Nc4ccccc4F)s3)cc(=O)n2c1 | -8 | -5% | 2 | -2 | -22% | 2%
COc1ccnc(CSC(N)=Nc2cccc(C(F)(F)F)c2)c1 | -67* | 8% | -7 | -2 | -36% | 3%
CC(C)COc1ccc(C(=O)N(Cc2ccc(N(C)C)cc2)Cc2ccco2)cc1 | x | x | x | 3 | 13% | x
CCc1cc(=O)oc2cc(C)c(CN3CCCC(C)C3)c(O)c12 (stereo unspecified) | -24 | -26% | 2 | -51* | u | -25%
CN(C)CCNc1ccc2nnn3c4ccc(O)cc4c(=O)c1c23 | -77* | x | 0 | -18 | -26% | x
CC(C)C(=O)Nc1cccc(C2CN3CCSC3=N2)c1 (stereo unspecified) | x | x | x | -2 | x | x
CC(C)CC(N)c1csc(Nc2ccc(C(=O)NCCCO)cn2)n1 (stereo unspecified) | -70* | x | -78* | 2 | x | x
COc1ccc(-c2nnc3c4ccccc4c(C)nn23)cc1S(=O)(=O)N1CCN(CCO)CC1 | -71* | -5% | -82* | -14 | -14% | -1%
CCCc1ncc(C(=O)O)s1 | x | x | x | 0 | x | x
O=C(NC1CCCCN(Cc2cccc(Cl)c2)C1=O)C1CCCCC1 (stereo unspecified) | x | x | x | 1 | x | x
COc1ccc(S(=O)(=O)N2CCOC23CCN(S(=O)(=O)c2ccc(F)cc2)CC3)cc1 | 3 | 4% | 11 | 4 | -21% | 0%
O=c1c2ccccc2n(Cc2ccco2)n1[C@@H](Cc1ccccc1)Cn1cc(C2CCCC2)nn1 | x | x | x | -3 | x | x
CC(=NCc1cccnc1)C1=C(O)c2ccccc2C1=O | -3 | -12% | -4 | -54* | 9% | 2%
CCCCC(=O)NC(c1ccc(OC)cc1)c1ccc2cccnc2c1O (stereo unspecified) | -7 | x | 18 | -2 | x | x
COc1ccc(C(=O)Nc2ccccc2C(=O)Nc2ccccc2C(=O)O)cc1 | -66* | 4% | -77* | -4 | -38% | 3%
C[C@@H](C(=O)Nc1nc(-c2ccccn2)cs1)N1C(=O)C2CCCCC2C1=O (stereo partly specified) | -90* | 5% | -90* | -8 | u | 1%
CC(=O)N1N=C(c2ccccc2OC(=O)/C=C/c2ccccc2)CC1c1ccccc1 (stereo unspecified) | u | 14% | -80* | 1 | 19% | 0%
